In assay [1] the test system is Tyrosine-protein kinase ABL1 (Homo sapiens), P00519 [T315I]. The note with it: at 1 µM.
Assay [2] relates to Tyrosine-protein kinase ABL1 (Homo sapiens), P00519 [Y253F]. The note with it: at 0.1 µM.
For assay [3] the test system is unchanged. The following applies: at 1 µM.
Assay [4] deals with Tyrosine-protein kinase ABL1 (Homo sapiens) (UniProt P00519). The note with it: at 0.1 µM.
For assay [5] the target is unchanged. The note with it: at 1 µM.
Assay [6] addresses ALK tyrosine kinase receptor (Homo sapiens) (UniProt Q9UM73). The note with it: at 0.1 µM.
For assay [7] the target is unchanged. The note with it: at 1 µM.
Assay [8] concerns the target Tyrosine-protein kinase ABL2 (Homo sapiens) (UniProt P42684). The note with it: at 0.1 µM.
Assay [9] shares this target. The following applies: at 1 µM.
In assay [10] the target is Tyrosine-protein kinase receptor UFO (Homo sapiens) (UniProt P30530). The following applies: at 0.1 µM.
The target is the same in assay [11]. The note with it: at 1 µM.
The target in assay [12] is Tyrosine-protein kinase Blk (Homo sapiens) (UniProt P51451). The note with it: at 0.1 µM.
Tyrosine-protein kinase Blk (Homo sapiens), sequence (P51451 2-505 limits assumed): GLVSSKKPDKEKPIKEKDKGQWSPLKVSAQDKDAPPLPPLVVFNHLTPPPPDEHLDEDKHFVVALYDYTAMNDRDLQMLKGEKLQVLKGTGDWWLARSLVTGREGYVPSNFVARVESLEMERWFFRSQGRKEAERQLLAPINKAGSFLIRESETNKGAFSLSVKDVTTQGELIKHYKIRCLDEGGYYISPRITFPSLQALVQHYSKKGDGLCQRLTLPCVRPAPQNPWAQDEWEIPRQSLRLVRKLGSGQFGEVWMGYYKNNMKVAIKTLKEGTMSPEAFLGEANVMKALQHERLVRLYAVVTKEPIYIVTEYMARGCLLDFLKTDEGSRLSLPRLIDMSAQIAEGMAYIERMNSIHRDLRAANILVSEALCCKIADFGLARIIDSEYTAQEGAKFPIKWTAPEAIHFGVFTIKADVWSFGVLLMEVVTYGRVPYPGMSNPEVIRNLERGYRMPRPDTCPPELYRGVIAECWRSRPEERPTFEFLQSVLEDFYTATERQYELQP
For assay [13] the target is unchanged. The note with it: at 1 µM.
Assay [14] addresses T1, Cytoplasmic tyrosine-protein kinase BMX (Homo sapiens) (UniProt P51813).
T1 sequence (whole entry): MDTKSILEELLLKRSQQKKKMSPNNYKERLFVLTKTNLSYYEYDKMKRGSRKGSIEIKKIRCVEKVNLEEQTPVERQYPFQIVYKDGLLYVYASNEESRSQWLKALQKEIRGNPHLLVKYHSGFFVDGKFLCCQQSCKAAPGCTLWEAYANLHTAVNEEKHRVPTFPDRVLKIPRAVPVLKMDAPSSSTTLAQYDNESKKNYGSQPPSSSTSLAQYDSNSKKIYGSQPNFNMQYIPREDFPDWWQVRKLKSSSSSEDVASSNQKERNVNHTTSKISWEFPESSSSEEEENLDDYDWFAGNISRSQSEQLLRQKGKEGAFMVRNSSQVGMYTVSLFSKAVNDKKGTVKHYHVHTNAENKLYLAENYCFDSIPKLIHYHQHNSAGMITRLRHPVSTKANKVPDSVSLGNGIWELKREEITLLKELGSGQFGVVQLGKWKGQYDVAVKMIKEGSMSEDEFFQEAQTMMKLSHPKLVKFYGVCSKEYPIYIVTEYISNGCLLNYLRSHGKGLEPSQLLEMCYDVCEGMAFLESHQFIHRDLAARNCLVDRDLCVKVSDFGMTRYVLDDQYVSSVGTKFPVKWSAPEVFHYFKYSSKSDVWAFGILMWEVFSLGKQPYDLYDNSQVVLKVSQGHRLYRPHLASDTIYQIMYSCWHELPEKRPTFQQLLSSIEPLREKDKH
The following applies: at 0.1 µM.

For assay [15], the target named is T1, Cytoplasmic tyrosine-protein kinase BMX (Homo sapiens). The note with it: at 1 µM.
The target in assay [16] is Protein-tyrosine kinase 6 (Homo sapiens) (UniProt Q13882). The note with it: at 0.1 µM.
Protein-tyrosine kinase 6 (Homo sapiens), sequence (Q13882 whole entry, looked up): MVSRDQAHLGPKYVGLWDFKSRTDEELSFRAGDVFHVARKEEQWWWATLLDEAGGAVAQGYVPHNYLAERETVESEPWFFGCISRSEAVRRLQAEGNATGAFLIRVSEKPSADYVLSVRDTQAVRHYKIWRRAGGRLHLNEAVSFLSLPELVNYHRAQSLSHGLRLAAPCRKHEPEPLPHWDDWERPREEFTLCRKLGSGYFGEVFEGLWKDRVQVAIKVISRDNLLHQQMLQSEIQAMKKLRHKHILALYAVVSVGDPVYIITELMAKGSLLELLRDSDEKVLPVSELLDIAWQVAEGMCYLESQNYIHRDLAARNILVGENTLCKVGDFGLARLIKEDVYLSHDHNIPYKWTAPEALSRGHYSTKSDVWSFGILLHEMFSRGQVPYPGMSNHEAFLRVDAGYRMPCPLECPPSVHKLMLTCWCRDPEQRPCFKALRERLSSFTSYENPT
Assay [17] shares this target. The following applies: at 1 µM.
The target of assay [18] is Tyrosine-protein kinase BTK (Homo sapiens) (UniProt Q06187). The following applies: at 0.1 µM.
Tyrosine-protein kinase BTK (Homo sapiens), sequence (Q06187 whole entry): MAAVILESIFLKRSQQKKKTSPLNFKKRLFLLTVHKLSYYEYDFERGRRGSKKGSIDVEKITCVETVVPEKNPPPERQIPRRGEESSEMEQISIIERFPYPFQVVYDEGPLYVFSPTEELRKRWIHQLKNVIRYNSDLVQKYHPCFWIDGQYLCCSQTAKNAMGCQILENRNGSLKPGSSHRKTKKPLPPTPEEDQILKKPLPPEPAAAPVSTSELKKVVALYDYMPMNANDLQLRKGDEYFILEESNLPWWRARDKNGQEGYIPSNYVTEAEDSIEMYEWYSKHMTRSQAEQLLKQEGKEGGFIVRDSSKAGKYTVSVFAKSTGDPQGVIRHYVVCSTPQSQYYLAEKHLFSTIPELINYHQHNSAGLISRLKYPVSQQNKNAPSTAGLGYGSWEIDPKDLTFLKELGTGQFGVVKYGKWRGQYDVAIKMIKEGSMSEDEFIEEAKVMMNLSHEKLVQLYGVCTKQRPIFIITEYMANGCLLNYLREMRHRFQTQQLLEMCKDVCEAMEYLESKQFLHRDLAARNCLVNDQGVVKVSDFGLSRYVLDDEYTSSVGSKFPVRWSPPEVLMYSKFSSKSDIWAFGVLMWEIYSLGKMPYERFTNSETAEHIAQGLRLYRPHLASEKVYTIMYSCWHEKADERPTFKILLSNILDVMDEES
Assay [19] shares this target. The following applies: at 1 µM.
Assay [20] deals with Tyrosine-protein kinase CSK (Homo sapiens) (UniProt P41240). The note with it: at 0.1 µM.
Tyrosine-protein kinase CSK (Homo sapiens), sequence (P41240 2-450 limits assumed): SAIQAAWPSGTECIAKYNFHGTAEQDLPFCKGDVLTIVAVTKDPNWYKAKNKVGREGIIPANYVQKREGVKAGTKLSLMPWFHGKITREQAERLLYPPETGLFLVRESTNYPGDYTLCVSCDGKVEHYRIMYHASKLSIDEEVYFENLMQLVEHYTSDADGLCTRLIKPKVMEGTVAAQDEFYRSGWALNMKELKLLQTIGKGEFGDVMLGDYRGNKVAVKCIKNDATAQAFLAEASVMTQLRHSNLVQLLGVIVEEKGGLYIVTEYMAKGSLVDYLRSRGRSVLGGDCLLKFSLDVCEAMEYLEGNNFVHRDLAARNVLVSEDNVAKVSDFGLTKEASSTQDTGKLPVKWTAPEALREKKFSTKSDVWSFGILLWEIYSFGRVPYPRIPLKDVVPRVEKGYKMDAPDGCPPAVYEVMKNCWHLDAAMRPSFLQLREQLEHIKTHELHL

The inhibition is the change of the read-out against control, counted positive when it falls.

ALK tyrosine kinase receptor (Homo sapiens), sequence (Q9UM73 19-1620 limits assumed): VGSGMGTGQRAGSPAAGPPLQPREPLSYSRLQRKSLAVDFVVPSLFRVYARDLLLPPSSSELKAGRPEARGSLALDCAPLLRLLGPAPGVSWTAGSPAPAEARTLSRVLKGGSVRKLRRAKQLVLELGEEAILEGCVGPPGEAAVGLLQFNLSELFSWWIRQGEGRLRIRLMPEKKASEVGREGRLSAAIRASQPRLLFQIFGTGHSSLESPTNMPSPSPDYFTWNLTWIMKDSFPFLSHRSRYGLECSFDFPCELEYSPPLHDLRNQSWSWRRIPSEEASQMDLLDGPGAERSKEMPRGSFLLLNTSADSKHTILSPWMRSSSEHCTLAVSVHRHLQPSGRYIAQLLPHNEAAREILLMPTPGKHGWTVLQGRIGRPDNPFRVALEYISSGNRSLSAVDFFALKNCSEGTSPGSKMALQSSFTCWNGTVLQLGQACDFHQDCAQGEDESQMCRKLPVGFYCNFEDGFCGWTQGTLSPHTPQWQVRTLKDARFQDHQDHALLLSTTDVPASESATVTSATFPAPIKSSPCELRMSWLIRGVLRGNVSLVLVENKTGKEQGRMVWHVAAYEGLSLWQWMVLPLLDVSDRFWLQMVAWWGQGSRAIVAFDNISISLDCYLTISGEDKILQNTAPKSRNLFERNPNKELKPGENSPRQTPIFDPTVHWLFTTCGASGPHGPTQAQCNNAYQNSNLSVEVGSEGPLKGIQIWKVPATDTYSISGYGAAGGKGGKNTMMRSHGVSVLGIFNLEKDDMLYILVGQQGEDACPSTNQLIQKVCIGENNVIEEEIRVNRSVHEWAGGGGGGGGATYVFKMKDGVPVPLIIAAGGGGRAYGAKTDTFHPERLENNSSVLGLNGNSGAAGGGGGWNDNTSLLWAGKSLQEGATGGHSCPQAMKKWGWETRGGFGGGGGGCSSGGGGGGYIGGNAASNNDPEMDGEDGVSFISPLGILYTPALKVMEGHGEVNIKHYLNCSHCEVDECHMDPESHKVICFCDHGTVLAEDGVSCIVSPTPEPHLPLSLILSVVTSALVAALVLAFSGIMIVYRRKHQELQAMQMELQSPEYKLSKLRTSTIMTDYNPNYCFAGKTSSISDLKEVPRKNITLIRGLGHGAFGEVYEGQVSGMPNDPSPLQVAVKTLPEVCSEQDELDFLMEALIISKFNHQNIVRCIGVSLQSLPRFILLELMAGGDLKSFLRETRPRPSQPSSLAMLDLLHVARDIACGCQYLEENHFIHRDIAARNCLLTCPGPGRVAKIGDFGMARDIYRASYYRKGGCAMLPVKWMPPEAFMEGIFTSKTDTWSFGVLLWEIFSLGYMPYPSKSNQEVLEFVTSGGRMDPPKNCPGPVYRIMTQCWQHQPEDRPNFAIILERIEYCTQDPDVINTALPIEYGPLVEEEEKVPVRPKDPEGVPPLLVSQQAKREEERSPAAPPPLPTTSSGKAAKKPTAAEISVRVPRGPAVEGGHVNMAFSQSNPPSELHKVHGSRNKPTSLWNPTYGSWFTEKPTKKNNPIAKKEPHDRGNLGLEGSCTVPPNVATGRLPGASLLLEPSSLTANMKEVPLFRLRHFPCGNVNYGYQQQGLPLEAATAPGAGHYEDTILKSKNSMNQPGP
Tyrosine-protein kinase ABL2 (Homo sapiens), sequence (P42684 whole entry): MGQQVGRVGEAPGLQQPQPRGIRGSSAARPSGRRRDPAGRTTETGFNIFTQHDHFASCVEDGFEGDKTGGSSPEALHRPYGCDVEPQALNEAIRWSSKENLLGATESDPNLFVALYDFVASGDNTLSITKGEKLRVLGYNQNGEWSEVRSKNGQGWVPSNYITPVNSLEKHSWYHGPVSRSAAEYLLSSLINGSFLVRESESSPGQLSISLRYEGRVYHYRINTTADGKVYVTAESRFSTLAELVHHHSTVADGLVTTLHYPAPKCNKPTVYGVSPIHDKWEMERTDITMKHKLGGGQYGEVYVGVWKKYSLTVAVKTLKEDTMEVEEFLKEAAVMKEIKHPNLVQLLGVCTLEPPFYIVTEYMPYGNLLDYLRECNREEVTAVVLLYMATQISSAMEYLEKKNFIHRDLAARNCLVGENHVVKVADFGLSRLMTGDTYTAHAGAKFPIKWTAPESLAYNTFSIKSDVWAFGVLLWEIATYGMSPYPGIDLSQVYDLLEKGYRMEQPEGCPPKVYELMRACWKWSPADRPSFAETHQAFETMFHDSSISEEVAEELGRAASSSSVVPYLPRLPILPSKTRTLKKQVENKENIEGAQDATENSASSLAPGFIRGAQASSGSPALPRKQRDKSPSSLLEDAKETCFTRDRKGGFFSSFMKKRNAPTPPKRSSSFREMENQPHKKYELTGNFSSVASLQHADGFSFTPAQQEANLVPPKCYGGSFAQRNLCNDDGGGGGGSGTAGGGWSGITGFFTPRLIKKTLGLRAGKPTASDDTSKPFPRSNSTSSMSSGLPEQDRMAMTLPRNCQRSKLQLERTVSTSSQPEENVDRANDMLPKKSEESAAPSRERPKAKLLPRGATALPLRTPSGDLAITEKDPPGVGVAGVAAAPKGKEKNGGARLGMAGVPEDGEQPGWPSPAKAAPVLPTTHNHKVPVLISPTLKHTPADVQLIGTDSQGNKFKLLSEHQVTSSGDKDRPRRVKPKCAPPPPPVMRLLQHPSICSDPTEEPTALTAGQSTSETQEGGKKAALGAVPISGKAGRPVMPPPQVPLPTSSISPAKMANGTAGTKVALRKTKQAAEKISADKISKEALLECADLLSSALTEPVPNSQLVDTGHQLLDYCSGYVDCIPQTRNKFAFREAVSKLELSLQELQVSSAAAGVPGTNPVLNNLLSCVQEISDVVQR

Regarding `C[C@@H](Oc1cc(-n2cnc3ccc(OCC4CCN(C)CC4)cc32)sc1C(N)=O)c1ccccc1Cl`, the inhibition in [1] turned out to be 9.89%; in assay [2] it was 2.53%; in [3], 11%; in assay [4], 5.81%; in assay [5] it was 14%; in assay [6] it was 8.57%. Besides, the inhibition in assay [7] was 24.5%; in [8], 8.53%; in assay [9] it was 12.4%; in assay [10], -5.23%; in assay [11] it was 3.11%; in [12] it was 2.92%. The inhibition in [13] worked out at 10.4%; in [14], 0.11%; in assay [15], 2.71%; in assay [16], 5.93%; in [17] it was 6.07%; in [18], 0%. In addition, the inhibition amounted to 0.95% in assay [19] and 5.15% in assay [20].
With `COc1cc2ncn(-c3cc(OCc4cccs4)c(C(N)=O)s3)c2cc1OC`, the inhibition in [1] was 59.6%; in [2], 9.05%; in assay [3] it was 41.8%; in [4], 3.87%; in assay [5], 42%; in assay [6], -3.76%. Besides, the inhibition came to 6.72% in assay [7]; 0.54% in [8]; 18.4% in assay [9]; 3.68% in assay [10]; 1.31% in [11]; 0.4% in [12]. The inhibition is 18.6% in assay [13]; -4.41% in assay [14]; 3.5% in assay [15]; 2.12% in [16]; 7.01% in [17]; -2.66% in assay [18]. Also, the inhibition in [19] is -0.98%; in [20], 4.25%.
On to `COc1ccc(C2=C(N3CCc4ccccc43)C(=O)NC2=O)cc1`, for which the inhibition was 6.11% in assay [1]; 5.42% in assay [2]; 3.01% in [3]; 5.83% in assay [4]; 9.91% in [5]; 1.29% in assay [6]. The inhibition in [7] was 5.62%; in [8] it was 6.76%; in assay [9], 12.3%; in assay [10], -5.65%; in [11], -4.91%; in assay [12], 3.71%. For the same molecule, the inhibition is 2.94% in assay [13]; -1.14% in [14]; 5.15% in [15]; 6% in assay [16]; 5.72% in assay [17]; 1.91% in assay [18]. The inhibition in [19] was 0.84%; in [20], 7.99%.
As for `C/C(Nc1ccc(S(N)(=O)=O)cc1)=C1/C(=O)Nc2ccccc21`, the inhibition in assay [1] was 12.2%; in assay [2] it was -0.47%; in assay [3], 12.8%; in assay [4] it was 1.79%; in assay [5], 11.7%; in assay [6], -1.33%. Further, the inhibition was 14.2% in assay [7]; -0.23% in assay [8]; 10.1% in assay [9]; 0.11% in [10]; 10.5% in [11]; -0.72% in [12]. For the same molecule, the inhibition is 12% in assay [13]; -4.07% in [14]; -0.17% in [15]; -2.78% in assay [16]; -1.43% in assay [17]; -2.32% in assay [18]. Also, the inhibition in assay [19] was -1.09%; in [20], -5.47%.
For `COc1cccc(/C=N/Nc2ncnc3c2cnn3-c2cccc(OC)c2)c1`, the inhibition in [1] was found to be 10.4%; in [2] it was 11.1%; in assay [3] it was 49.7%; in [4], 6.38%; in assay [5], 27.4%; in assay [6], 1.22%. Besides, the inhibition in assay [7] is 2.63%; in assay [8] it was 2.78%; in assay [9] it was 15.2%; in assay [10], -6.24%; in assay [11] it was -4.88%; in assay [12] it was 1.56%. Moreover, the inhibition is 4.98% in assay [13]; 2.16% in assay [14]; 5.64% in assay [15]; 2.5% in [16]; 5.61% in assay [17]; -0.27% in assay [18]. For the same molecule, the inhibition in assay [19] is -1.35%; in [20], 2.79%.
With `CN1CCN(CCCNc2nc3ccc(Oc4ccc(NC(=O)Nc5cc(C(F)(F)F)ccc5F)cc4)cc3[nH]2)CC1`, the inhibition was 32% in assay [1]; 4.8% in assay [2]; 10.8% in assay [3]; -0.51% in assay [4]; 13.6% in assay [5]; -3.93% in assay [6]. For the same molecule, the inhibition in assay [7] is 0.57%; in [8], -0.15%; in assay [9], 15.4%; in assay [10], 0.85%; in assay [11], 27.5%; in assay [12], -2.37%. In addition, the inhibition in assay [13] is -2.3%; in assay [14], -1.87%; in assay [15], 2.63%; in assay [16], -0.99%; in assay [17] it was 1.35%; in assay [18] it was -3.09%. The inhibition in assay [19] is 1.43%; in assay [20], -0.95%.
Consider `C[C@@H](Oc1cc(-n2cnc3ccc(OC4CCN(C)CC4)cc32)sc1C(N)=O)c1ccccc1Cl`, for which the inhibition is 7.51% in assay [1]; 3.29% in assay [2]; 13.1% in [3]; 0.35% in [4]; 7.3% in assay [5]; -0.85% in assay [6]. The inhibition was 5.48% in [7]; -1.57% in assay [8]; 2.18% in [9]; -8.27% in assay [10]; -3.62% in [11]; -0.86% in [12]. The inhibition in assay [13] was -0.94%; in assay [14], 4%; in assay [15], 6.6%; in assay [16], 2.72%; in [17], 3.15%; in assay [18] it was -4.65%. For the same molecule, the inhibition in assay [19] is -3.35%; in assay [20] it was 2.4%.

The values are drawn from ChEMBL document CHEMBL1961873, “Compounds: GSK PKIS; Assays: Nanosyn kinase panel” (2012).
